Values without a mark were called inactive. Records with an inconclusive call do not appear. Active and inactive are the calls of the source. Unless noted, calls follow the shape of the dose curve; as a rule, active = well fitted curve in the direction sought with a large enough effect in the repeat runs; inconclusive = weak or mixed curves; inactive = no such curve, though single readings can be large; an effect the other way counts as inactive or inconclusive.

This note sets out measurements from PubChem BioAssay (Tox21).

The nature of assay [1]: qHTS assay for small molecule agonists of the p53 signaling pathway (AID 651631; calls by dose curve; also: nearly all actives have a fitted effect of over 15% in size; also: potency is read from the fitted curve at half-maximal effect). The method in brief:
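Beta-lactamase reporter activity under p53 response elements was quantified in HCT-116 cells by FRET fluorescence, following 16 h incubation with test compounds at 37 °C and 2 h substrate development at room temperature.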
In general terms: Quantitative high-throughput screening tests each substance at several concentrations.

Assay [2] can be described thus: qHTS assay for small molecules that induce genotoxicity in human embryonic kidney cells expressing luciferase-tagged ATAD5 (AID 651632). Also: nearly all actives have a fitted effect of over 15% in size. Also: potency is read from the fitted curve at half-maximal effect. The method in brief:
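Concentration-response screen for ATAD5 upregulation in HEK293T luciferase reporter cells; 16 hr treatment at 37C, then luminescence after 30 min with Amplite at room temperature.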

Assay [3] in a line: qHTS assay for small molecule agonists of the p53 signaling pathway - cell viability (AID 651633; calls by dose curve;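 also: p53RE-bla HCT reporter cells with a stable beta-lactamase p53 reporter; series mostly up to about 83 µM; nearly all actives have a fitted effect of over 30% in size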). In a few lines: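 p53RE-bla cells, seeded at 4,000 per well and rested 5 h at 37 C/5% CO2, received compounds in DMSO for 16 h at 37 C. CellTiter-Glo was then added, and luminescence was read after 30 min at room temperature to gauge cytotoxicity.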
The nature of assay [4]: qHTS assay for small molecules that induce genotoxicity in human embryonic kidney cells expressing luciferase-tagged ATAD5 - cell viability (AID 651634; calls by dose curve; also: nearly all actives have a fitted effect of over 25% in size; also: potency is read from the fitted curve at half-maximal effect). In a few lines: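 15.5 hr compound or vehicle exposure of HEK293T cells expressing luciferase-tagged ATAD5 at 37C; live-cell protease activity is read by fluorescence after 30 min of CellTiter-Fluor.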
Assay [5] is described as follows: qHTS assay for small molecule disruptors of the mitochondrial membrane potential - cell viability (AID 720634; calls by dose curve;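 also: human HepG2 liver cancer cells; series mostly up to about 83 µM; nearly all actives have a fitted effect of over 20% in size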). The method in brief:
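In this qHTS format, HepG2 cells plated overnight were pinned with compound, incubated 1 hr, and assayed for ATP luminescence with CellTiter-Glo after m-MPI dye addition.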

Assay [6] is described as follows: qHTS assay for small molecule disruptors of the mitochondrial membrane potential (AID 720635). Also: potency is read from the fitted curve at half-maximal effect. The method in brief:
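HepG2 cells (2,000/well) attached overnight at 37C, then took compound for 1 hr at 37C, 5% CO2. Mito-MPS dye was added for 30 min; fluorescence was read at 490/535 nm (monomers) and 540/590 nm (aggregates).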

Assay [7] can be described thus: qHTS assay to test for compound auto fluorescence at 590 nm (red) in HepG2 cells (AID 720674). In a few lines: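 Intrinsic compound fluorescence in the red window (Ex/Em 540/590 nm) is measured in attached HepG2 cells exposed for 1 hr, DMSO vehicle as baseline, benchmarked to Rose Bengal sodium.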
A short description of assay [8]: qHTS assay to test for compound auto fluorescence at 535 nm (green) in HepG2 cells (AID 720675).
The nature of assay [9]: qHTS assay to test for compound auto fluorescence at 460 nm (blue) in HEK293 cells (AID 720678). In a few lines:
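Measured: blue fluorescence (Ex 405/Em 460 nm) of compound-treated HEK293 cells, incubated overnight at 37C with 5% CO2 and scaled to triamterene equivalents.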

Assay [10] can be described thus: qHTS assay to test for compound auto fluorescence at 590 nm (red) in HEK293 cells (AID 720679). In a few lines:
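Using HEK293 cells at 2,000 per well, the screen added 23 nL of each compound after cell attachment and incubated overnight (37C, 5% CO2). The plate reader then captured red-label fluorescence, Ex/Em 540/590nm.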
% is scaled to controls: 0 for no effect and ±100 for the full control effect.

On to `CCCOC(=O)c1ccc(C(=O)OCCC)nc1`, for which the Potency result in assay [1], in assay [2], in [3], in assay [4], in assay [5] and in [6] was “inactive” throughout. Besides, in [9], the Potency result is “inactive”. Moreover, the compound was called inactive in [7], in assay [8] and in [10].
For the compound `Cc1ccnc2ccccc12`, the Potency result in assay [1], in assay [2], in assay [3], in assay [4], in assay [5] and in assay [9] was “inactive” throughout. The Potency in [6] was 19300 nM (active). The compound was called inactive in assay [7], in [8] and in [10].
For the compound `CCCCCCCC/C=C\CCCCCCCC(=O)OC`, the Potency entry in assay [1], in assay [2], in [3], in assay [4], in assay [5] and in assay [6] was “inactive” each time. Besides, in assay [9], the Potency result is “inactive”. For the same compound, the call in assay [7], in assay [8] and in assay [10] was inactive.
On to `COC(=O)Nc1nc2ccc(C(=O)c3cccs3)cc2[nH]1`, for which the Potency is 133 nM (active) in assay [1], 2370 nM (active) in assay [2], 133 nM (active) in [4] and 2370 nM (active) in assay [6]. The Potency entry in assay [3], in assay [5] and in [9] was “inactive” in each case. The compound was called inactive in assay [7], in assay [8] and in assay [10].
Regarding `c1ccc(COCc2ccccc2)cc1`, the Potency entry in assay [1], in assay [2], in [3], in [4], in assay [5] and in assay [6] was “inactive” each time. For the same compound, the Potency result in assay [9] was “inactive”. Further, the call in assay [7] and in [8] was inactive.
Regarding `O=C(/C=C/c1ccccc1)OCCCc1ccccc1`, the Potency entry in assay [1], in [2], in assay [3], in assay [4], in assay [5] and in [6] was “inactive” in each case. Besides, in assay [9], the Potency result was “inactive”. Also, the call in assay [7], in assay [8] and in assay [10] was inactive.
In the case of `CC#N`, the Potency entry in assay [1], in assay [2], in [3], in assay [4], in assay [5] and in assay [6] was “inactive” throughout. For the same compound, the Potency entry in [9] is “inactive”. Also, the outcome in [8] was inactive.
Regarding `CCC(=O)Oc1ccc(/C(CC)=C(\CC)c2ccc(OC(=O)CC)cc2)cc1`, the Potency in assay [1] was 15400 nM (active); in [6] it was 8630 nM (active). Further, the Potency entry in assay [2], in [3], in assay [4], in assay [5] and in assay [9] was “inactive” in each case. In addition, the compound was classed as inactive in [7], in assay [8] and in assay [10].
As to `CCC(C(=O)OCCN(CC)CC)c1ccccc1` (stereo not given), the Potency entry in assay [1], in assay [2], in assay [3], in [4], in [5] and in assay [6] was “inactive” in each case. Moreover, in [9], the Potency result is “inactive”. Moreover, the outcome in [7], in [8] and in assay [10] was inactive.
With `N#C[C@@H]1C[C@@H]2C[C@@H]2N1C(=O)[C@@H](N)C12CC3CC(CC(O)(C3)C1)C2`, the Potency entry in assay [1], in assay [2], in assay [3], in assay [4], in [5] and in assay [6] was “inactive” throughout. For the same compound, in assay [9], the Potency result is “inactive”. For the same compound, the call in [7], in assay [8] and in assay [10] was inactive.
Consider `O=C(OCCOCCO)c1ccccc1Nc1cccc(C(F)(F)F)c1`, for which the Potency entry in [1], in [2], in assay [3], in assay [4], in assay [5] and in assay [6] was “inactive” in each case. Moreover, the fluorescence, relative to Rose Bengal in assay [7] is -0.199% [at 18.6 µM]. Moreover, the fluorescence, % of fluorescein control in assay [8] is 0.199% [at 18.6 µM]. For the same compound, in [9], the fluorescence, % of triamterene was -0.0212% [at 18.6 µM].
Turning to `CCCOCCOCCO`, the Potency entry in assay [1], in [2], in assay [3], in assay [4], in [5] and in assay [6] was “inactive” in each case. Also, the Potency result in assay [9] was “inactive”. Also, the compound was classed as inactive in [8] and in assay [10].
Turning to `Nc1nccs1`, the Potency entry in assay [1], in assay [2], in assay [3], in [4], in [5] and in [6] was “inactive” each time. Besides, the Potency entry in assay [9] was “inactive”. Also, the result in assay [7], in assay [8] and in assay [10] was inactive.
Turning to `CC(COc1ccc(C(C)(C)C)cc1)OS(=O)OCCCl` (stereo not given), the Potency result in assay [1], in [2], in [3], in [4], in assay [5] and in assay [6] was “inactive” each time. In addition, the Potency result in [9] is “inactive”. Also, the outcome in assay [7], in assay [8] and in assay [10] was inactive.
Turning to `O=C(O)c1ccc(CO)o1`, the Potency entry in assay [1], in assay [2], in assay [3], in assay [4], in [5] and in assay [6] was “inactive” throughout. For the same compound, the Potency entry in [9] is “inactive”. Further, the outcome in assay [7], in assay [8] and in assay [10] was inactive.
In the case of `CCOC(=N)CC(=O)OCC`, the Potency result in [1], in [2], in [3], in [4], in assay [5] and in assay [9] was “inactive” throughout. Also, the result in [7], in [8] and in assay [10] was inactive.
On to `C=CC(C)=CCC=C(C)C`, for which the Potency result in assay [1], in assay [2], in assay [3], in [4], in assay [5] and in [9] was “inactive” each time. For the same compound, the compound was called inactive in [8] and in assay [10].
Turning to `Cc1cc(OI)c(C(C)C)cc1-c1cc(C(C)C)c(OI)cc1C`, the Potency entry in [1], in [2], in [3], in assay [4], in [5] and in assay [9] was “inactive” each time. In addition, the compound was classed as inactive in [7], in assay [8] and in assay [10].
For `CN(C(=O)C(Cl)Cl)c1ccc(OC(=O)c2ccco2)cc1`, the Potency entry in assay [1], in [2], in assay [3], in [4], in [5] and in assay [9] was “inactive” throughout. Moreover, the result in assay [7], in [8] and in assay [10] was inactive.
Take `CO[C@H]1O[C@H](CO)[C@@H](O)[C@H](O)[C@H]1O`: the Potency result in assay [1], in [2], in assay [3], in assay [4], in assay [6] and in [9] was “inactive” in each case. Besides, the compound was called inactive in [7], in [8] and in assay [10].
Turning to `COCC(O)CO` (stereo not given), the Potency entry in [1], in [2], in assay [3], in assay [4], in assay [5] and in [9] was “inactive” in each case. In addition, the result in assay [8] and in [10] was inactive.
Consider `Nc1ccc(S(=O)(=O)O)c(N)c1`, for which the Potency entry in assay [1], in assay [2], in assay [3], in assay [4], in assay [5] and in assay [9] was “inactive” each time. The call in assay [8] and in [10] was inactive.
